# PubChem BioAssay (NCATS)
# Inconclusive results are not listed. Entries that show only a call come without a potency. A number with no mark means an inactive call. Active and inactive are the calls of the source. Unless noted, the call rests on the fitted dose curve; in most records, active means well fitted curve in the direction sought with a large enough effect; inconclusive means small, poorly fitted or top-dose-only effect, or another doubt; inactive means no such curve, though single readings can be large; an effect the other way counts as inactive or inconclusive.
# How the values were obtained:
# [1] = qHTS for Inhibitors of Plasmodium falciparum (GB4) proliferation (AID 504315); further: nearly all actives have a fitted effect of over 50% in size; further: potency means the concentration at half of the fitted maximal effect
# Outline: (§1)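 Erythrocytes infected with P. falciparum line (0.3% parasitemia, 2.5% hematocrit final) incubated with compounds 72 h at 37 °C, 5% CO2; SYBR Green lysis buffer added, fluorescence read next day. Normalized to 0.29 uM artemisinin and DMSO.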
# [2] = qHTS for Inhibitors of Plasmodium falciparum (7G8) proliferation (AID 504316); further: nearly all actives have a fitted effect of over 65% in size; further: potency means the concentration at half of the fitted maximal effect
# Outline: as §1
# [3] = qHTS for Inhibitors of Plasmodium falciparum (CP250) proliferation (AID 504320)
# Outline: as §1
# [4] = molecular target: Atrial natriuretic peptide receptor 1 (Homo sapiens) (UniProt P16066); experiment: Natriuretic polypeptide receptor (hNpr1) antagonism - Pilot CMLD screen (AID 1347052; calls by dose curve;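 further: HEK293 cells with hNpr1 stimulated by hNppA peptide at 0.1 nM; cGMP level read as GloSensor luciferase luminescence after agonist stimulation; series mostly up to about 9.2 µM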)
# Atrial natriuretic peptide receptor 1 (Homo sapiens), sequence (P16066 whole entry, looked up): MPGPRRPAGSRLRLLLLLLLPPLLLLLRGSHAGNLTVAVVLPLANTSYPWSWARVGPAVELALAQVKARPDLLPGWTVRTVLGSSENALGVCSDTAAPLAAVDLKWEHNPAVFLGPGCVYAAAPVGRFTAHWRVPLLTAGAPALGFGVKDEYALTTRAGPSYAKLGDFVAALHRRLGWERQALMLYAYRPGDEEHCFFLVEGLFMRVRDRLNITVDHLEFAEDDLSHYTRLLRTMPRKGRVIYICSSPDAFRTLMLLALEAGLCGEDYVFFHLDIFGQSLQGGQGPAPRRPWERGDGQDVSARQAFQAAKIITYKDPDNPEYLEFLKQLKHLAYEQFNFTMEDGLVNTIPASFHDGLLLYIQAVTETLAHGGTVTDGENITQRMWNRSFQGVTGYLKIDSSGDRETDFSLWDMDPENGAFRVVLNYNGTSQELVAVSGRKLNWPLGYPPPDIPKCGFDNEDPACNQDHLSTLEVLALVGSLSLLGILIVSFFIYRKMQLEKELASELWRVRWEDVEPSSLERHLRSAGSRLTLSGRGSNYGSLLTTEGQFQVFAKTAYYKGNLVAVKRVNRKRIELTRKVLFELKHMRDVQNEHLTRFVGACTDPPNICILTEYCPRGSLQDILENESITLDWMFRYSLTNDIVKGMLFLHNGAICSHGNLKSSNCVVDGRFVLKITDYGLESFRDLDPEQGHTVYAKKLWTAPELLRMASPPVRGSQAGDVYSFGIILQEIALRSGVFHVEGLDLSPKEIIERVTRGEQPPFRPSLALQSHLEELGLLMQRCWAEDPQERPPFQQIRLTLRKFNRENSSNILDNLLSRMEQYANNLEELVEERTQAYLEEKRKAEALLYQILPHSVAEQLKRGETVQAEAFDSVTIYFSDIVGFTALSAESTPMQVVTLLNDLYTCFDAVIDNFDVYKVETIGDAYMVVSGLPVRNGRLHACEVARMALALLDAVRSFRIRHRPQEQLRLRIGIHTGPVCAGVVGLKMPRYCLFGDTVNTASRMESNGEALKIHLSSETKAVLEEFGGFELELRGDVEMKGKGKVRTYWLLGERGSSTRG
# [5] = qHTS for Inhibitors of Plasmodium falciparum (HB3) proliferation (AID 504318); further: nearly all actives have a fitted effect of over 60% in size; further: potency means the concentration at half of the fitted maximal effect
# Outline: as §1
Compound,Potency [1],Potency [2],Potency [3],Potency [4],Potency [5]
O=c1oc2ccccc2c2c1[C@H]1O[C@](c3ccsc3)(Cc3c1ccc1ccccc31)O2,inactive,inactive,inactive,inactive,–
CCN1C(=NCCc2ccccn2)NC(c2cccc(C(F)(F)F)c2)C(C(=O)OC)=C1C (stereo not given),301 nM (active),–,–,inactive,inactive
C=CCN1C(=O)[C@]2(O[C@H](C)CC3=CCCC32)c2c(Br)cccc21 (stereo not given in full),inactive,inactive,inactive,inactive,–
C=CC1=C2C=C(C3CC3)N(C(CO)CO)C=C2C(=O)C(C)(OC(=O)c2ccco2)C1=O (stereo not given),inactive,inactive,inactive,inactive,–
CCN1C(=NCCCOC(C)C)N[C@@H](CCc2ccccc2)[C@H](C(=O)NCCCOC(C)C)[C@H]1C,inactive,–,–,inactive,inactive
CCN1C(=NCc2cccc(C(F)(F)F)c2)NC(c2cccc(F)c2)C(C(=O)OC)=C1C (stereo not given),757 nM (active),–,–,inactive,inactive
CC(CCC(=O)OC[C@H]1O[C@H](C#Cc2ccccc2)C=C[C@H]1Oc1ccc(C)cc1)=NO[C@H](C)c1cn([C@@H]2COC[C@@H]2O)nn1,inactive,inactive,inactive,inactive,–
c1ccc(CCc2nc(-c3ccccc3)oc2NC2CCCCC2)cc1,inactive,–,–,inactive,inactive
COc1ccc(O[C@H]2C=C[C@@H](c3ccccc3)O[C@H]2CON=C2c3cc(OC)ccc3O[C@H](c3cccc(OC)c3)[C@H]2O)cc1,inactive,1690 nM (active),inactive,inactive,–
CCCCc1nc2c(c3c1C[C@H](C)OC3)CN(S(=O)(=O)c1ccccc1C(=O)OC)CC2,inactive,inactive,inactive,inactive,–
CC(C)[C@@H](OCc1ccccc1)[C@H](C)CON=C1[C@H]2CCn3c(=O)n(-c4ccccc4)c(=O)n3[C@@H]2[C@H](O)[C@@H]2O[C@H]12,inactive,–,–,inactive,inactive
COc1cccc([C@@H]2Oc3ccc(OC)cc3C[C@@H]2OC(=O)N[C@H]2CCCc3ccccc32)c1,inactive,1510 nM (active),inactive,inactive,–
COC1=C[C@H](C(=O)N[C@H]2CCCC[C@H]2NC(C)=O)[C@H](C)[C@@H](c2ccccc2)CC1=O,inactive,inactive,inactive,inactive,–
CC1(OC(=O)c2ccc(Cl)nc2)C(=O)C=C2C=C(c3ccsc3)OC=C2C1=O (stereo not given),inactive,–,–,inactive,inactive
CC(C)=CCCC(C)=CCN1C(=O)[C@]2(O[C@H](COc3ccccc3)CC3=CCCC32)c2c(Br)cccc21 (stereo not given in full),1510 nM (active),–,–,inactive,1690 nM (active)
CC#C[C@H](C)[C@@H](OCOC)[C@H](C[C@H](C)Cc1cc(Br)cc(OCc2ccccc2)c1OC)OC,1510 nM (active),–,–,inactive,1690 nM (active)
C=CCNC(=O)N1CCc2nc(-c3ccc(OC)cc3C)c3c(c2C1)CO[C@@H](c1ccccc1)C3,inactive,1510 nM (active),inactive,inactive,–
